This passage reports Potency, activity change, negative = inhibition and activity, negative = inhibition results from PubChem BioAssay (NCATS).

For test [1], the target named is Lysosomal acid glucosylceramidase (Homo sapiens) (UniProt P04062). Kind of test: Glucocerebrosidase-p2 (AID 348; in the data active = potency below about 10 µM; also: potency is read from the fitted curve at half-maximal effect). The following applies: purified GBA, blue fluorogenic substrate, 40 min. Put shortly: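 Compounds titrated from 0.6 nM upwards against 0.2 nM enzyme in pH 5.9 citric acid/KH2PO4, taurocholate, tween-20; blue fluorogenic substrate 80 uM, 40 min room temperature, stopped and read Ex 365/Em 440 for AC50.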

The target in test [2] is Cytochrome P450 1A2 (Homo sapiens) (UniProt P05177). Put plainly: p450-cyp1a2 (AID 410; calls by dose curve; also: potency is read from the fitted curve at half-maximal effect;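 as to activity change, negative = inhibition: -100% = full effect of reference inhibitor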). The conditions noted are these: recombinant CYP1A2, luciferin-ME demethylation, luminescence; series mostly up to 11.4 µM. Put shortly: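 Human CYP1A2 (20nM) demethylated Luciferin-ME at its Km (100uM) in 100mM KPO4. After 10 min compound preincubation, NADPH regeneration ran the reaction 60 min at room temperature. Luciferin was read by luminescence, normalized to 57 uM furafylline.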

The nature of test [3]: NFAT Signaling Pathway (AID 444).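 Also: carbachol stimulus at about its EC50 of 1 µM final; % is scaled to controls: 0 for no effect and ±100 for the full control effect.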 The conditions noted are these: Jurkat NFAT-bla M1, carbachol, beta-lactamase ratio, 5 h; at 7.69 µM (top of the series) unless noted. Summed up: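 Read-out: CCF4 FRET ratio (460 nm/530 nm) after 1 h RT dye loading, used for %activity and AC50 from titration series. Cells: Jurkat NFAT-β-lactamase/M1 line, treated with compound plus 1 uM carbachol for 5 h, 37 °C.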

The nature of test [4]: Stat Signaling Pathway (AID 446).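 Also: ME-180 cervical cancer cells given 40 pM IL-6 alongside compound; SIE-controlled beta-lactamase reporter measured as 460/530 nm FRET emission ratio; % is scaled to controls: 0 for no effect and ±100 for the full control effect.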 The conditions noted are these: ME-180 SIE beta-lactamase reporter, IL-6 stimulated, 5 h; at 7.69 µM (top of the series) unless noted. Summed up: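 ME-180 SIE-bla cells; overnight plating; cpd + IL-6 40 pM, 5 h, 37 C; LiveBLAzer 2.5 h RT; 460/530 nm emission ratio. Normalized to 300 pM IL-6 and 125 nM JAK inhibitor controls.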
The target in test [5] is Glucocorticoid receptor (Homo sapiens) (UniProt P04150). Kind of test: GR-GFP Redistribution (AID 450;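 active = compounds whose dose series gives a full or clear partial fitted curve of increased nuclear translocation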; also: potency is read from the fitted curve at half-maximal effect). The conditions noted are these: U2OS GR-GFP nuclear translocation, laser cytometry, 2 h.
For test [6] the target is unchanged. Kind of test: GR-EFC Redistribution (AID 451; calls by dose curve; also: potency is read from the fitted curve at half-maximal effect). The following applies: CHO-K1 GR-EFC translocation, beta-gal luminescence, 2 h. Put shortly: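 Translocation of GR-ED fusion to nuclear EA restores b-gal, read by luminescence after 1 h room-temperature detection. Engineered CHO-K1 biosensor cells, 1,000/well, exposed 2 h at 37 C to titrations up to 46 uM final.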

Test [7] addresses Mitogen-activated protein kinase 10 (Mus musculus) (UniProt Q61831). Put plainly: JNK3 AlphaScreen Assay (AID 530).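 Also: kinase came from lysate of stimulated human HepG2 cells; signal reports phosphorylation of biotinylated GST-cJun 1-79 at Ser73 with 10 µM ATP; % is scaled to controls: 0 for no effect and ±100 for the full control effect.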 The conditions noted are these: JNK3 lysate, c-Jun phosphorylation; series mostly up to 11.4 µM. Summed up: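 Room-temperature AlphaScreen kinase assay; pre-activated HepG2 lysate as JNK3 source, biotin-GST-cJun(1-79) substrate, 10 uM ATP, compound 15 min preincubation.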
(In general: Alpha assays give light when donor and acceptor beads are brought close together.)

Test [8] deals with 3',5'-cyclic-AMP phosphodiesterase 4B (Homo sapiens) (UniProt Q07343). Kind of test: qHTS Assay for Inhibitors of PDE-IV (AID 607; active = well fitted activation curve with a large enough effect in the main read-out, with a control signal flat, not every such curve was filed as active; also: % of control where 0% means no effect). The conditions noted are these: HEK293 ACTOne CNG channel cells, membrane potential fluorescence; series mostly up to 22.9 µM. Summed up:
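ACTOne HEK293 cells carry a modified cAMP-gated CNG channel and express endogenous PDE4; plated 1000 cells/well, compounds up to 22.9 uM final. Membrane-potential dye fluorescence (ex 535/em 590) was read; parental cells received 10 uM forskolin + 100 uM RO 20-1724.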

The target in test [9] is Cytochrome P450 2D6 (Homo sapiens) (UniProt P10635). Kind of test: qHTS Assay for Inhibitors and Substrates of Cytochrome P450 2D6 (AID 891; active = well fitted curve in the direction sought with a large enough effect; an effect the other way counts as inactive or inconclusive; also: nearly all actives have a fitted effect of over 60% in size; also: potency is read from the fitted curve at half-maximal effect;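 as to activity change, negative = inhibition: luciferin methyl ether substrate demethylated by CYP2D6 with NADPH regeneration; % is scaled to controls: 0 for no effect and ±100 for the full control effect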). The following applies: recombinant CYP2D6, luciferin-ME EGE luminescence; series mostly up to 11.4 µM. Put shortly:
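Human CYP2D6 (5 nM) with 30 uM Luciferin-ME EGE (at Km) in 100 mM KPO4, compound preincubated 10 min, then NADPH regeneration system for 60 min at room temperature. Luciferin read by luminescence; normalized to 1.43 uM quinidine.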
(In general: qHTS replaces the single test concentration by a dilution series.)

Test [10] has as its target Cytochrome P450 3A4 (Homo sapiens) (UniProt P08684). Kind of test: qHTS Assay for Inhibitors and Substrates of Cytochrome P450 3A4 (AID 884; active = well fitted curve in the direction sought with a large enough effect; an effect the other way counts as inactive or inconclusive; also: potency is read from the fitted curve at half-maximal effect; nearly all actives have a fitted effect of over 50% in size). The conditions noted are these: recombinant CYP3A4, Luciferin-PPXE luminescence; series mostly up to 57.1 µM. Summed up:
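20 nM human CYP3A4 with 25 uM Luciferin-PPXE (at KM) in 200 mM KPO4, preincubated 10 min with compound; NADPH regeneration started a 60 min RT reaction. Luciferin detected by luminescence, normalized to 57 uM ketoconazole as full inhibition.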

The target is the same in test [11]. Put plainly: qHTS Assay for Activators of Cytochrome P450 3A4 (AID 885; active = well fitted curve in the direction sought with a large enough effect; an effect the other way counts as inactive or inconclusive; also: nearly all actives have a fitted effect of over 65% in size). The following applies: recombinant CYP3A4, Luciferin-PPXE luminescence, 60 min; series mostly up to 11.4 µM. Summed up:
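20nM CYP3A4 + 25uM Luciferin-PPXE (=KM), 200mM KPO4; cpd 10 min RT; NADPH regen, 60 min RT; stop w/ detection buffer, 20 min; luminescence. Normalized to 57 uM ketoconazole.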

The target of test [12] is Cytochrome P450 2C19 (Homo sapiens) (UniProt P33261). Put plainly: qHTS Assay for Inhibitors and Substrates of Cytochrome P450 2C19 (AID 899; active = well fitted curve in the direction sought with a large enough effect; an effect the other way counts as inactive or inconclusive; also: nearly all actives have a fitted effect of over 60% in size; also: potency is read from the fitted curve at half-maximal effect). The following applies: recombinant CYP2C19, luciferin-H EGE luminescence; series mostly up to 11.4 µM. Put shortly: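 5nM enzyme + 10uM Luciferin-H EGE (=KM), 50mM KPO4; cpd pin-transferred, 10 min 37C; NADPH regen, 60 min 37C; stopped w/ luciferin detection reagent, 20 min; luminescence. Normalized to 57uM ketoconazole (AC100).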

Test [13] concerns the target Cytochrome P450 2C9 (Homo sapiens) (UniProt P11712). Kind of test: qHTS Assay for Inhibitors and Substrates of Cytochrome P450 2C9 (AID 883; active = well fitted curve in the direction sought with a large enough effect; an effect the other way counts as inactive or inconclusive; also: potency is read from the fitted curve at half-maximal effect; nearly all actives have a fitted effect of over 60% in size). The following applies: recombinant CYP2C9, luciferin-H luminescence, 60 min; series mostly up to 11.4 µM. Put shortly:
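Inhibition of CYP2C9 is scored as loss of luminescence, with 57uM sulphaphenazole defining 100% inhibition. Substrate Luciferin-H is used at 100uM, equal to its KM; enzyme at 10nM in 25mM KPO4, 60 min at 37C with NADPH regeneration.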

Unmarked numbers belong to inactive results. Records with an inconclusive call do not appear. Activity calls are given as the source filed them. Unless noted, calls follow the shape of the dose curve; as a rule, active = well fitted curve in either direction with a large enough effect (not every such curve was filed as active); inconclusive = small, poorly fitted or top-dose-only effect, or another doubt; inactive = flat fitted curve, though single readings scatter. Some results are limits rather than exact numbers.

Chain of Glucocorticoid receptor (Homo sapiens) (P04150 whole entry, looked up, the tested form may be a part): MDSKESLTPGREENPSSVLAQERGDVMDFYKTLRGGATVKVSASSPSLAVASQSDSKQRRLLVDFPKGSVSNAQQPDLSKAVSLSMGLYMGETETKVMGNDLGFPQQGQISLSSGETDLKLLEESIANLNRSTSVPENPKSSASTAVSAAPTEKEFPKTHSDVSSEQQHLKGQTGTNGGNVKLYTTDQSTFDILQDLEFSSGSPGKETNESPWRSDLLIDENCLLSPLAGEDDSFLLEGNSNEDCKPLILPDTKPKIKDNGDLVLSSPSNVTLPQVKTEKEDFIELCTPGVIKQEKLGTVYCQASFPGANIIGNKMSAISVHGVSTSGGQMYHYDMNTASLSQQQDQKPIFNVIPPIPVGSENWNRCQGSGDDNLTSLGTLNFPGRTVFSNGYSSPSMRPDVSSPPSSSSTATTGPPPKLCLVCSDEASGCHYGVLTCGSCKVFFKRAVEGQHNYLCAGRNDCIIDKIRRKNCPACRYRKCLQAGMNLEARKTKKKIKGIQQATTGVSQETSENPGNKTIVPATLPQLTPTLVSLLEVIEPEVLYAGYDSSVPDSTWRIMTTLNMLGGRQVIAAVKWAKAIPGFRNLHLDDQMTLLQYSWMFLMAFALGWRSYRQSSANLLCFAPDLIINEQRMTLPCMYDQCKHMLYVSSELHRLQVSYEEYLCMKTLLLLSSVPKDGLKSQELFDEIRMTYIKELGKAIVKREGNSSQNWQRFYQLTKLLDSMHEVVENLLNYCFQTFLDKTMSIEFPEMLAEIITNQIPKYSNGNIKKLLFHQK
Chain of Lysosomal acid glucosylceramidase (Homo sapiens) (P04062 whole entry, looked up): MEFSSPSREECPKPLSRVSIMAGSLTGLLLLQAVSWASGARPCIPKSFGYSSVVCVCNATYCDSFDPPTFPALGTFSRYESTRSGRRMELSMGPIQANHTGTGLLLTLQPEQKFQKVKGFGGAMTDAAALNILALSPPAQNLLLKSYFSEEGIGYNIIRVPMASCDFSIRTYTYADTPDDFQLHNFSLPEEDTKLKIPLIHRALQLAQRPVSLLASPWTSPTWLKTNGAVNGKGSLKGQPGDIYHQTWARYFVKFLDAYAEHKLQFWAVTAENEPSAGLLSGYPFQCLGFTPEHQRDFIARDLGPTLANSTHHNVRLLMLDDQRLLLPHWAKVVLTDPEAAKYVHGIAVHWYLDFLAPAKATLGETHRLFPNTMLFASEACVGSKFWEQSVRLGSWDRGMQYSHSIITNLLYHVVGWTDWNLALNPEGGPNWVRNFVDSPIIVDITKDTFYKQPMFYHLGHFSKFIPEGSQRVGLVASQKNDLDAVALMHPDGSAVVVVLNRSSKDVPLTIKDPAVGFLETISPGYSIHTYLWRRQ
Chain of 3',5'-cyclic-AMP phosphodiesterase 4B (Homo sapiens) (Q07343 whole entry, looked up): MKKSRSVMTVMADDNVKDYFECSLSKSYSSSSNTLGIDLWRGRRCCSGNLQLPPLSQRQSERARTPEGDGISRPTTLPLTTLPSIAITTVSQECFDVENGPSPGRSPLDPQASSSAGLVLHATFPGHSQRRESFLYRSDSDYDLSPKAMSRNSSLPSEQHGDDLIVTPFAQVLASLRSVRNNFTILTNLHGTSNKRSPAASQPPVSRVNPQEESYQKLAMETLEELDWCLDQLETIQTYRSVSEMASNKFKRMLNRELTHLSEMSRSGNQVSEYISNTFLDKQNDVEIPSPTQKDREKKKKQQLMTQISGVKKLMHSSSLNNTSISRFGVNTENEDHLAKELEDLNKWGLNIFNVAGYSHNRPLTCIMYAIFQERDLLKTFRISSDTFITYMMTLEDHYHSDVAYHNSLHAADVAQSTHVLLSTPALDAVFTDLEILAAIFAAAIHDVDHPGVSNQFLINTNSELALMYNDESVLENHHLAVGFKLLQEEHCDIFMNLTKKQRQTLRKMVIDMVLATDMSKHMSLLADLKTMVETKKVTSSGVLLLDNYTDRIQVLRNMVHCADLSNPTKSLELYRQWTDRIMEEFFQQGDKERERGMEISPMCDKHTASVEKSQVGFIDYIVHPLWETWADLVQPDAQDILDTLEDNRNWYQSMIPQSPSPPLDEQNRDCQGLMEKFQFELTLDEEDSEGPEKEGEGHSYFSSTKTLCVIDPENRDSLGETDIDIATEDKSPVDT
Chain of Cytochrome P450 1A2 (Homo sapiens) (P05177 whole entry, looked up): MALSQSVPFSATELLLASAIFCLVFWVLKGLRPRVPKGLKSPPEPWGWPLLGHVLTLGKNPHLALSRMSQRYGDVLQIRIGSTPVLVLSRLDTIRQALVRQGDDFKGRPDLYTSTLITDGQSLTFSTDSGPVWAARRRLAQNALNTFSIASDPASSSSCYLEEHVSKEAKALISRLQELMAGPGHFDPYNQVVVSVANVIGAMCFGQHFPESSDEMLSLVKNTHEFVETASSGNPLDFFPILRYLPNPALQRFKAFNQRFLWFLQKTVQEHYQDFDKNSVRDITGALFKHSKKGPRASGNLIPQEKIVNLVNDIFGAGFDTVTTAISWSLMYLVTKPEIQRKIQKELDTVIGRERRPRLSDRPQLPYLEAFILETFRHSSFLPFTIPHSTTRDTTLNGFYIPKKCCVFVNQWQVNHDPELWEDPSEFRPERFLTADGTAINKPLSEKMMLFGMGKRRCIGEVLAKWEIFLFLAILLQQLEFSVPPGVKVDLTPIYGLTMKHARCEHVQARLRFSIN
Chain of Cytochrome P450 3A4 (Homo sapiens) (P08684 whole entry, looked up): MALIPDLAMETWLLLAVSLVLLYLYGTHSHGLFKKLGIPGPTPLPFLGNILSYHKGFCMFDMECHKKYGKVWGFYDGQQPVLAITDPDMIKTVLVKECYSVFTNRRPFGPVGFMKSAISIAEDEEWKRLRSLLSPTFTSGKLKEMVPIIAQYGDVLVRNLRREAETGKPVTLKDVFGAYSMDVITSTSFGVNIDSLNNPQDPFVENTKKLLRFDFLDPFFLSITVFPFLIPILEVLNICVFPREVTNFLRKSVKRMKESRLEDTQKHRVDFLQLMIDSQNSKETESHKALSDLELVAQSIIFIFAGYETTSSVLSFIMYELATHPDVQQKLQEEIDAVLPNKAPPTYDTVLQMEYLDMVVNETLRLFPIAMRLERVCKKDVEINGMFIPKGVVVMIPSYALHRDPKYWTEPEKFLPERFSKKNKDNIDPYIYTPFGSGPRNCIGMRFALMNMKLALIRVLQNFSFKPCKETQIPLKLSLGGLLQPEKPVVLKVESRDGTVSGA
Chain of Cytochrome P450 2C19 (Homo sapiens) (P33261 whole entry, looked up): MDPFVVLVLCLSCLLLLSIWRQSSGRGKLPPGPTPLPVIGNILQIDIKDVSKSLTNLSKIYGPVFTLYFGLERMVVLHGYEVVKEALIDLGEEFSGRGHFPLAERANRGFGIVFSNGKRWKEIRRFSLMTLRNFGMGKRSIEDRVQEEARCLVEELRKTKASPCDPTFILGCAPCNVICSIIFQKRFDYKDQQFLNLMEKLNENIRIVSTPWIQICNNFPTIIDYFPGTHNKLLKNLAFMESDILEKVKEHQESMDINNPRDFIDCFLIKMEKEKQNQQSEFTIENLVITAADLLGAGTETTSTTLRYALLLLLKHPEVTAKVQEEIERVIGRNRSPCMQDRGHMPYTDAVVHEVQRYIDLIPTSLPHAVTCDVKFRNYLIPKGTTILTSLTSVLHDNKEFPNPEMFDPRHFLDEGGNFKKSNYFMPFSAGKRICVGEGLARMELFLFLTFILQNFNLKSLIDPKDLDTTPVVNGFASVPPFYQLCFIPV
Chain of Cytochrome P450 2C9 (Homo sapiens) (P11712 whole entry, looked up): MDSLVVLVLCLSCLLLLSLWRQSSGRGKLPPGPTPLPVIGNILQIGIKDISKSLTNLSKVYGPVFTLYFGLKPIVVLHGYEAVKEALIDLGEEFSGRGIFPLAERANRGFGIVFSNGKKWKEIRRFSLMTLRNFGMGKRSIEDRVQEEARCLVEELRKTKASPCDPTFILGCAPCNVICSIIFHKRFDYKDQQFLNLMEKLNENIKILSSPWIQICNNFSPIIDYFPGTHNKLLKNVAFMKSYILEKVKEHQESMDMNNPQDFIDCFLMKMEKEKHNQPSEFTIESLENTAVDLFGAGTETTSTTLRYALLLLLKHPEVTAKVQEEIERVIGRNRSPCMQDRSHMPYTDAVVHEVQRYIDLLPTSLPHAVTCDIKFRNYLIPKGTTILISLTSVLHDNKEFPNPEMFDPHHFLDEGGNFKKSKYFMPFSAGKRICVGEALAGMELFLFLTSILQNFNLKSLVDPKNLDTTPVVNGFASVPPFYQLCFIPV
Chain of Cytochrome P450 2D6 (Homo sapiens) (P10635 whole entry, looked up): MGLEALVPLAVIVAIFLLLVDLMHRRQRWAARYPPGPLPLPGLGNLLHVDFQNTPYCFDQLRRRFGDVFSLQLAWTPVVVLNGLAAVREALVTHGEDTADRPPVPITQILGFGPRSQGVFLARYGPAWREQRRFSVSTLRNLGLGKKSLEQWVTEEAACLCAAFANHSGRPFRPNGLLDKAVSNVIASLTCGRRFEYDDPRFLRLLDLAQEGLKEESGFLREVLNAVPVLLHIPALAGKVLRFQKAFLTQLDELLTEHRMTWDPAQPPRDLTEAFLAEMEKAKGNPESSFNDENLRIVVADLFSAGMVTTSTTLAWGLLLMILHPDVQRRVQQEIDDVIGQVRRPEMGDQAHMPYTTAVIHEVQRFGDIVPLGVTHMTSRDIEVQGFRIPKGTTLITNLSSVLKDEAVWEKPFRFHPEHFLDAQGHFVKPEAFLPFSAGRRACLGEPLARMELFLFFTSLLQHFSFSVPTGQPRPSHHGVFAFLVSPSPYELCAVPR

As for `O=C(O)c1ccc(/C=N\N=C2c3ccccc3-c3ccccc32)cc1`, the Potency was > 11.4 µM in test [1], 0.126 µM (active) in test [2], > 46 µM in [5] and > 9.22 µM in [6]. Further, the activity change, negative = inhibition in test [3] is -25.2%. Moreover, in test [4], the activity, negative = inhibition was -6.87%. Moreover, the Potency result in test [7], in [8] and in [9] was “inactive” in each case.
`C[N+](C)([O-])CCC=C1c2ccccc2CCc2ccccc21`: the Potency in [1] is > 11.4 µM; in [2], 0.794 µM (active); in test [5] it was > 46 µM; in test [6], > 9.22 µM; in test [10], 1.26 µM (active); in [12], 0.398 µM (active). Also, the activity, negative = inhibition in [4] is 10.1%. Besides, the Potency entry in [7], in test [8] and in test [11] was “inactive” each time.
`O=C(c1ccncc1)N1CCC2(CCCN(c3cccc(-c4ccccc4)c3)C2)CC1`: the Potency was > 11.4 µM in [1], 12.6 µM (active) in test [2] and > 46 µM in test [6]. Further, the activity change, negative = inhibition in test [3] was -6.09%. The activity, negative = inhibition in test [4] is -7.37%. Further, the Potency result in test [7] is “inactive”.
In the case of `ClC(=Nc1cccc2ccccc12)N(c1ccccc1)c1ccccc1`, the Potency in [1] is > 11.4 µM; in test [2], 1 µM (active); in test [5], > 46 µM; in [6], > 9.22 µM; in test [13], 3.16 µM (active); in test [12] it was 2.51 µM (active). Besides, in [3], the activity change, negative = inhibition is -2.09%. Also, the Potency result in [7], in test [8] and in test [11] was “inactive” each time.
With `O=C(O)[C@@H]1[C@@H](C(=O)Nc2ccccc2)[C@@H]2C=C[C@@H]1O2`, the Potency in [1] was > 11.4 µM; in [5], > 46 µM; in [6] it was > 9.22 µM. In addition, the activity change, negative = inhibition in [2] is -18.1% [at 2.29 µM]; in [3], 8.21%. Also, the Potency entry in [7] and in test [8] was “inactive” throughout.
With `CN(C)CCCN1c2ccccc2Sc2ccc3ccccc3c21`, the Potency in [1] is > 11.4 µM; in [5] it was > 46 µM; in [6] it was > 9.22 µM; in test [9], 1.26 µM (active). Moreover, the activity change, negative = inhibition in [2] is -2.2% [at 2.29 µM]. Further, the activity, negative = inhibition in test [4] is 3.27%. For the same compound, the Potency result in [7] and in test [8] was “inactive” in each case.
In the case of `Cc1cc(OCc2nc(N)nc(N)c2-c2ccc(Cl)c(Cl)c2)ccc1[N+](=O)[O-]`, the Potency in [1] is > 11.4 µM; in test [2] it was 5.01 µM (active); in [5], > 46 µM; in test [6] it was > 9.22 µM; in test [13] it was 1.58 µM (active); in test [12], 3.16 µM (active). Besides, the activity, negative = inhibition in test [4] was -17.5%. Further, the Potency result in test [7], in [8] and in test [11] was “inactive” throughout.
With `Cc1ccc(S(=O)(=O)N2CCC(C(=O)O)(c3ccccc3)CC2)cc1`, the Potency in test [1] is > 11.4 µM; in [5] it was > 46 µM; in test [6], > 9.22 µM. Also, the Potency result in test [2], in test [7], in test [8] and in [12] was “inactive” throughout. Further, the activity change, negative = inhibition in [3] is 2.33%. Moreover, in test [4], the activity, negative = inhibition was -9.97%.
